This is a sample that favours compounds with a hit; in the whole collection about 3.5% have one here.
FBW7 activator: human FBW7 E3 ligase activation, primary screen; AlphaScreen FBW7–phospho-cyclin E peptide binding, activator screen; normalized activity (activation), % at 26.1 µM; hit rate 0.13% among 650,000; AID 1259310; in the data active = normalized activity above about 1.9%;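 also: purified mutant Fbw7 with reduced substrate affinity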
GPR151 ag: activators of human GPR151. AID 1508602. hit rate 1% among 650,000. PathHunter beta-arrestin GPR151 cells, luminescence. Q8TDV0. activation, % at 11.2 µM; in the data active = activation above about 4.9%;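 also: 0% = median of compound wells and 100% = cells with positive control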
Target sequence (Q8TDV0 whole entry, looked up): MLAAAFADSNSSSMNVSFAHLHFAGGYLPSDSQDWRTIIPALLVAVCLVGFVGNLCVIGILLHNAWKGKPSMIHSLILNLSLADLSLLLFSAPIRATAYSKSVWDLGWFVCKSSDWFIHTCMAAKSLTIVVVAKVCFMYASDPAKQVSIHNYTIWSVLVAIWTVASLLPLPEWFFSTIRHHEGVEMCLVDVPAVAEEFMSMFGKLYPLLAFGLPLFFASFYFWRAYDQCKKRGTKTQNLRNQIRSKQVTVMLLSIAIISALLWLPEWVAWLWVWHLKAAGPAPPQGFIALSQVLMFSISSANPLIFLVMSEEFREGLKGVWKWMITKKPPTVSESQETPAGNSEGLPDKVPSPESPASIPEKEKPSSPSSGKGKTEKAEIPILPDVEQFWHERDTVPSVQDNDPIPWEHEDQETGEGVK
TEAD-YAP block: TEAD-YAP interaction inhibition; HEK-TIYL cells, TEAD-Gal4/YAP UAS-luciferase luminescence; AID 1259422; inhibition, % at 9.12 µM; hit rate 1.4% among 640,000; in the data active = inhibition above about 32%;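 also: 0% = median of test compound wells and 100% = reference inhibitor wells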
MITF inh: human MITF inhibition, primary screen; AlphaScreen MITF homodimerization, bead proximity signal; hit rate 0.91% among 650,000; inhibition, % at 2.6 µM; in the data active = inhibition above about 50%;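 also: 0% = vehicle wells with protein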
Starred values were filed as active, the others as inactive; . = not tested or not shown.

SMILES	FBW7 activator	GPR151 ag	TEAD-YAP block	MITF inh
CC1=C(C(=O)OCc2ccccc2)C(c2cccc([N+](=O)[O-])c2)C2=C(CC(c3ccccc3)CC2=O)N1 (centres undefined)	0	0	56*	-4
O=C(Nc1ccc(N2CCN(C(=O)c3ccco3)CC2)cc1)c1cccc2ccccc12	0	0	55*	9
COc1ccc(/C=N/NC(=O)c2[nH]nc3c2CCc2ccccc2-3)cc1OC	0	-2	46*	12
CCn1c(SCC(=O)Nc2cccc(C(=O)O)c2)nnc1-c1cccc(C)c1	1	0	1	7
COc1cc(-c2cnn3ccc(Nc4cc(OC)c(OC)c(OC)c4)nc23)ccc1O	0	2	71*	7
Cc1cccc(OC(C)C(=O)NN)c1C (centres undefined)	0	-2	4	1
O=C(CSc1nnc(-c2ccccn2)n1-c1ccccc1Cl)Nc1nccs1	0	0	59*	-2
CCNc1nc2c(c(=O)n(C)c(=O)n2C)n1Cc1cccc(C)c1	0	2	44*	3
COc1cc2nc(CN3CCCCC3)[nH]c(=O)c2cc1OC	0	1	1	10
COc1cc(OC)cc(C(=O)N2CCN(c3cccc(C)c3C)CC2)c1	0	-1	47*	12
CCc1c(C)nc2ncnn2c1NCCc1ccc(OC)cc1	0	0	66*	-1
COC(=O)C(CSCc1ccccc1)NC(=O)CC1(CC(=O)O)CCCC1 (centres undefined)	0	-1	-5	0
O=C(COC(=O)c1ccc([N+](=O)[O-])o1)c1ccc2c(c1)OCCO2	0	1	1	9
COC(=O)CSc1nnc(-c2cccnc2)n1C	1.9*	0	2	10
CN(Cc1ccn[nH]1)C(=O)c1ccc(OC2CCN(C(=O)C3CC3)CC2)cc1	0	0	-7	13
Cc1ccc(S(=O)(=O)NCc2ccccc2)cc1	0	-1	.	6
COc1ccccc1NC(=O)c1ccc(SCC(=O)NCc2ccccc2)c([N+](=O)[O-])c1	0	0	3	1
CCOC(=O)N1CCN(C(=O)CCc2nnc(Cc3ccc(-c4ccccc4)cc3)o2)CC1	0	0	-42	10
COc1ccc2cc3c(N)nn(C(=O)c4cccnc4)c3nc2c1	0	0	32*	-11
COc1cccc(CSc2nncn3c2cc2occc23)c1	0	-1	-2	14
NNc1ncnc(NN(c2ccccc2)c2ccccc2)c1[N+](=O)[O-]	0	0	-10	0
c1cc(-c2ccc3cnc(Nc4ccc(-n5cnc(N6CCOCC6)n5)cc4)nc3c2)co1	0	2	-1	37
O=[N+]([O-])c1ccc(CSc2nc(NCC3CCCO3)c3ccccc3n2)cc1 (centres undefined)	0	1	10	5
Clc1nc2ncccc2nc1-c1ccccc1	0	1	41*	-7
CCOc1ccc(N(CC)S(=O)(=O)c2ccc3c(c2)oc(=O)n3C)cc1	0	2	48*	15
SMILES	FBW7 activator	GPR151 ag	TEAD-YAP block	MITF inh
CCOC(=O)c1cnc2ccc(OCC)cc2c1Nc1ccc(C)cc1Br	0	1	-9	-7
CC(=O)c1cccc(-c2cc(Nc3ccc(N4CCOCC4)cc3)nc(N)n2)c1	0	-3	46*	0
Cc1ccc(OCC(=O)Nc2ccc(Cl)cn2)c(Br)c1	0	-2	40*	-6
CC1CCCC(C)N1C(=O)CN(C)S(=O)(=O)c1ccc(Cl)cc1 (centres undefined)	0	-2	1	16
CCc1ccc(C2C(C#N)=C(C)NC3=C2C(=O)CC(c2ccc(Cl)cc2)C3)cc1 (centres undefined)	0	1	15	2
CC(=O)c1c(C)[nH]c(C(=O)OCC(=O)Nc2cccc(S(=O)(=O)N3CCCC3)c2)c1C	0	0	33*	6
O=C(Nc1ccc(F)cc1F)c1ccc(Cl)c([N+](=O)[O-])c1	0	-2	56*	11
Oc1ccc(CCNc2nc(N3CCN(c4ccccn4)CC3)nc3c2ncn3-c2ccsc2)cc1	0	3	53*	11
Cc1ccc2c(c1)cc(CN(Cc1ccco1)C(=O)N(C)C)c1nnnn12	0	0	4	4
Cc1cc(Nc2ccc(N3CCOCC3)cc2)nc(N2CCc3ccccc3C2)n1	0	2	41*	19
COc1ccc(-c2cc(C(F)(F)F)n3nc(C(=O)N4CCC(C)CC4)c(Cl)c3n2)cc1	0	0	7	4
O=C(c1ccc2c(=O)n(-c3ccccc3)c(=S)[nH]c2c1)N1CCCCC1	0	0	43*	9
O=C1c2ccc(O)c(O)c2C(=O)c2c(O)ccc(O)c21	1	2	2	66*
CS(=O)(=O)N1CCN(c2ccc(-c3ccncc3)nn2)CC1	0	-2	-7	-4
COc1ccc(/C=C2\C=C(c3ccccc3)N(c3cccc(Br)c3)C2=O)cc1	0	0	-13	4
O=C1CCCC(=O)N1CCS(=O)(=O)N1CCN(c2ncccn2)CC1	0	-1	0	-6
CCCCOc1cccc(C(=O)Nc2ccc3c(c2)OCCO3)c1	0	-1	-21	7
O=C(Nc1ccc(N2CCOCC2)cc1)c1cnccn1	0	-4	49*	-8
c1cc(-n2cnc3c(Nc4ccc(N5CCOCC5)cc4)nc(N4CCC(N5CCOCC5)CC4)nc32)cs1	0	-3	37*	8
Cc1ccc(-n2nc3ccc(NC(=O)COc4ccccc4)cc3n2)cc1Cl	5.2*	2	5	-1
O=C(NCc1ccccc1)C(O)(c1ccccc1)c1ccccc1	0	-1	-8	9
c1ccc2c(-c3csc(NC4CCCC4)n3)c[nH]c2c1	5.4*	0	-9	1
O=c1c(CN2CCN(c3ccccn3)CC2)coc2ccccc12	0	-1	38*	40
N#CC(C#N)=NNc1ccccc1C(=O)O	0	0	10	6
Cc1ccc2nc(C)c(C(=O)NCCc3ccncc3)n2c1	0	0	-7	4
SMILES	FBW7 activator	GPR151 ag	TEAD-YAP block	MITF inh
Nc1ncc(-c2cccc(F)c2)nc1NCc1ccncc1	1.9*	-2	-8	12
COc1ccc(-c2cc(NCCCN3CCCC3=O)nc(N)n2)cn1	0	0	-16	6
Cc1cc(C)c(S(=O)(=O)N2CCc3ccccc32)cc1[N+](=O)[O-]	0	1	64*	49
Oc1ccc(Nc2nccn3c(-c4ccc(F)cc4)cnc23)cc1	0	-1	53*	-16
CCCCC(=O)NC(c1ccc(OC)cc1)c1ccc2cccnc2c1O (centres undefined)	-2	0	80*	41
NS(=O)(=O)c1ccc(CCNc2ncnc3sc(-c4ccccc4)cc23)cc1	0	-2	42*	1
CC(=O)CCN1C(=O)C(=O)c2cc(Br)ccc21	-1	0	16	7
CC(C)Nc1cc(N(C)CCO)c2noc3c2c1C(=O)c1ccccc1-3	0	0	15	26
CCOc1ccc(C(=O)N(CN2CCCC2=O)c2ccc(F)cc2)cc1	1	-2	-3	12
Cc1ccc(NC(=O)c2cc(S(=O)(=O)N3CCCCC3)ccc2F)cc1Cl	1	0	-9	7

Screening results as filed in PubChem BioAssay.
